Compound activity from PubChem BioAssay.
Methyltransferases – Primary Screen for Target Class Profiling of Small Molecule Inhibitors of Methyltransferases; purified enzyme, MTase-Glo SAH luminescence; stronger effect = lower value; 3.9% of 25,000 active; calls only at 40 µM; call rule not given here
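Each enzyme was reacted with SAM and its substrate, with compounds tested once at 40 uM; SAH formed was read by MTase-Glo luminescence.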
Of the large screens only hits and unclear results are named; the others gave an inactive call. Many of the other results were omitted from the sample, so hits are more common in it than they were.

CN(Cc1ccc(-c2ccccc2)cc1)CC1CCCCC1	none
COc1cccc(Cn2nc3n(C(C)C)c(=O)c4ccc(C(=O)NC5CCCC5)cc4n3c2=O)c1	none
CN1CCN(Cc2ccc(NC(=O)Cc3ccc(Oc4cc(NC(=O)C5CC5)ncn4)cc3)cc2C(F)(F)F)CC1	Methyltransferases active
COc1ccc(/C=C\C(=O)O)c(O[C@@H]2O[C@H](CO)[C@@H](O)[C@H](O)[C@H]2O)c1	none
CCn1nnc2c(N3CCOCC3)nc(-c3ccc(NC(=O)Nc4ccc(C(=O)N5CCN(C)CC5)cc4)cc3)nc21	Methyltransferases active
CCOC(=O)c1cc2n(n1)CC(C)(C(=O)NC1CCCC1)N(Cc1ccc(C)cc1)C2=O (stereo unspecified)	none
Cc1ccc(C(=O)N(Cc2ccccc2)S(=O)(=O)c2ccc3c(c2)n(C)c(=O)n3C)cc1	none
COc1ccc(OC)c2c1cc1n2CC(C)(C(=O)NC2CCCCC2)N(Cc2ccccn2)C1=O (stereo unspecified)	Methyltransferases active
CC(C)CCNC(=O)C1(C)Cn2c(cc3ccccc32)C(=O)N1CCc1ccccc1Cl (stereo unspecified)	none
CCc1ccccc1NC(=O)Cn1c(=O)oc2cc(S(=O)(=O)N3CCCC3)ccc21	none
C[C@](Cc1ccc(O)c(O)c1)(NN)C(=O)O	Methyltransferases active
C[C@@H](OC(=O)/C=C/c1ccc(O)cc1)C1=C[C@]2(C=C[C@@H]3C(C(=O)O)=CO[C@@H](O[C@@H]4O[C@H](CO[C@@H]5O[C@H](CO)[C@@H](O)[C@H](O)[C@H]5O)[C@@H](O)[C@H](O)[C@H]4O)[C@@H]32)OC1=O	none
CC(=O)O[C@@H]1[C@@H](CO)O[C@@](CO)(O[C@H]2O[C@H](COC(=O)/C=C/c3ccccc3)[C@@H](O)[C@H](O)[C@H]2O)[C@H]1O	none
Cc1nc(Nc2n[nH]c3c2CN(C(=O)NC(CN(C)C)c2ccccc2)C3(C)C)c2sccc2n1 (stereo unspecified)	Methyltransferases active
CCOC(=O)CNC(=O)C1(C)Cn2c(ccc2-c2ccco2)C(=O)N1Cc1ccc2c(c1)OCO2 (stereo unspecified)	none
CCC(C)NC(=O)c1ccc2c(=O)n(C(C)C)c3nn(CC(=O)Nc4ccc(Cl)cc4)c(=O)n3c2c1 (stereo unspecified)	none
COc1cccc(-n2nc(C(=O)O)cc2-c2ccc(C3CCCCC3)c(Cl)c2)c1	Methyltransferases active
Cc1ccc(CCNC(=O)c2cc3n(n2)CC(C)(C(=O)NC2CCCCCC2)N(C)C3=O)cc1 (stereo unspecified)	none
CC(=O)OC1CCC2(C)C(CCC3(C)C2CC=C2C4C(C)C(C)CCC4(C)CCC23C)C1(C)C(=O)O (stereo unspecified)	none
COc1cccc(CN2C(=O)CSc3c(c4ccccc4n3C)C2C(=O)NCCC(C)C)c1 (stereo unspecified)	none
Cc1cc(F)ccc1NC(=O)Cn1c(=O)oc2cc(S(=O)(=O)N3CCCC3)ccc21	none
CCOC(=O)C1CCCN(S(=O)(=O)c2ccc3[nH]c(=O)[nH]c3c2)C1 (stereo unspecified)	none
CC(=O)OC/C=C(\C)C(CC1C(C)=C(OC(C)=O)C(=O)C2C(C)(C)C(O)CCC12C)OC(C)=O (stereo unspecified)	Methyltransferases active
COc1cccc(CN2C(=O)c3cc4ccccc4n3CC2(C)C(=O)NC2CCCCC2)c1OC (stereo unspecified)	none
Nc1nc(-n2cc(C(=O)O)c(=O)c3cc(F)c(N4CC(O)C4)c(Cl)c32)c(F)cc1F	Methyltransferases active
CC(NC(=O)CCn1ccc2cc(S(=O)(=O)N3CCCCC3)ccc21)c1ccccc1 (stereo unspecified)	none
Cc1ccc2nc(CO[C@H]3CN(C4CCN(C)CC4)C[C@H]3F)[nH]c2c1	none
CCC1c2ccc(C)n2CCN1C(=O)Nc1cc(C)ccc1C (stereo unspecified)	none
C=C1C(=O)OC2/C=C(\C)CC/C=C(\C)CC(OC(C)=O)C12 (stereo unspecified)	none
O=S(=O)(NCCc1ccc(Cl)cc1)c1ccc2[nH]c3c(c2c1)CCCC3	none
O=C(CCn1ccc2cc(S(=O)(=O)N3CCCC3)ccc21)NCc1cccnc1	none
C=C[C@H]1[C@H](O[C@@H]2O[C@H](CO)[C@@H](O)[C@H](O)[C@H]2O)OC=C(C(=O)OC)[C@H]1CC(=O)O	none
O=C(Nc1cc(-c2ccccc2)nn1-c1ccccc1)c1ccc([N+](=O)[O-])cc1	none
CNC(=O)N1CCC(C2CCN(C(=O)NCc3cccc(OC)c3)C2)CC1 (stereo unspecified)	none
COc1ccc2cc3n(c2c1)CC(C)(C(=O)NCC1CCCO1)N(CCc1ccc(Cl)cc1)C3=O (stereo unspecified)	none
CC1CCN(S(=O)(=O)c2ccc3c(ccn3CCC(=O)NC3CCCCC3)c2)CC1	none
COc1ccccc1CN1C(=O)c2nc3ccccc3n2CC1(C)C(=O)NC1CCCCC1C (stereo unspecified)	none
